Results reported in publication PMC13494018.

B1: design_606_b60ff77f-1541-4e5f-8260-46d5e5f6b85e_1676_dldesign_0_cycle1_af2pred (protein)
chain: DEAVKKAKELAKKLLEEAKKAAKKGDVETVKAIAKEAKAKAEEAEKNEGFKAAAELYSAYFRIEHMAESLA
B2: design_607_777643b9-bd23-49d1-80ae-2b1434974efa_278_dldesign_0_cycle1_af2pred (protein)
chain: SSLTLEASKKSGEAYFLLNEAEFLAKKKGDEETAKKAEEARKKLKEKLDAAKTGAEKLAAALEGLKEAEKIYKEALE
B3: design_607_777643b9-bd23-49d1-80ae-2b1434974efa_649_dldesign_0_cycle1_af2pred (protein)
chain: DAAKAAAKAFAAGAIKLAEKLAKEYPEIAATMKEAIAAAKEAAKLADTDAAAGKAAASAANFTVLEAYAEAKA
B4: design_606_b60ff77f-1541-4e5f-8260-46d5e5f6b85e_1975_dldesign_0_cycle1_af2pred (protein)
chain: AEAESQKVLDTAAELEADLILLGYKKPEIKEQALEDAKKVRRNAREAAGLILKDPEKGKKLAEETEKEGKELIKKYEEEV
B5: design_606_b60ff77f-1541-4e5f-8260-46d5e5f6b85e_2076_dldesign_0_cycle1_af2pred (protein)
chain: ATQAEASQAAAEASEARAELEQAAKKLKEEGKEELAKKAEEAAEEARKLLKQAQKADTDTAYKLAQEAKKKLEKELKKAKKA
B6: design_607_777643b9-bd23-49d1-80ae-2b1434974efa_280_dldesign_0_cycle1_af2pred (protein)
chain: GAEKEKAEKIAKEKLAEGKKLAEEAKKGTPEEAKKKRKEFLEELKKLAKEGTPYLAKLLAKVAAEVSEAFAEAYAEALRK
B7: design_607_777643b9-bd23-49d1-80ae-2b1434974efa_1207_dldesign_0_cycle1_af2pred (protein)
chain: AVAEAAQYAQEARQYAAEAEYLGKKYGKKNKEIKKYAEKAKEAAKKAREAAKKGDLEAAKEYAKKAKELAEKAEELAKKEEE
B8: design_607_777643b9-bd23-49d1-80ae-2b1434974efa_37_dldesign_0_cycle1_af2pred (protein)
chain: SSNKETADAIRDAVKAAQEVGKLAKEKLSPEEAKAVADELNKAIFDLVDTAASEGVDGAKAAAADVKAKVEKLKKEIAAKAAAA
B9: design_607_777643b9-bd23-49d1-80ae-2b1434974efa_351_dldesign_0_cycle1_af2pred (protein)
chain: SEEEAKKLAEEAAKKAREAAEEAEKLAKEAEKIGNKKIANKLYAYAERLKNVAESVELHAGDKEYAEKGLEVTEKLRKKAKELYKEAK
B10: design_606_b60ff77f-1541-4e5f-8260-46d5e5f6b85e_2386_dldesign_0_cycle1_af2pred (protein)
chain: KEEEFEKLKQKAAQLILESYDALSKNIEEAKKYLKEALKAAEEAKKVDPEKGEEVLKKVEKTSKSILKSMELAKKA
B11: design_606_b60ff77f-1541-4e5f-8260-46d5e5f6b85e_2092_dldesign_0_cycle1_af2pred (protein)
chain: MEEEKKKKAKELGEKLVEEVKKAAEEAKKTAETGTPEDAEKAKLDLSKKVHEALSELAEIGQKYDWEEAEKAKKEVIEIGKKAVA
B12: design_606_b60ff77f-1541-4e5f-8260-46d5e5f6b85e_1625_dldesign_0_cycle1_af2pred (protein)
chain: MAKEKAKKEAKKLTEEAAKKIREAALKEENPLEVAKEITEEVLKKIEEIGKKAGLSEEEIEKLKKEAKKKLAAAAHEAYQERAEEEFE
B13: design_607_777643b9-bd23-49d1-80ae-2b1434974efa_1068_dldesign_0_cycle1_af2pred (protein)
chain: MKKKASELMHEAYELAALAEAYPENAEEYYKKAKEYGEEAVKEAEKYDPEYGKKAKERAEKVTKRAKEAVEKYKKEK
B14: design_606_b60ff77f-1541-4e5f-8260-46d5e5f6b85e_2039_dldesign_0_cycle1_af2pred (protein)
chain: SEEEEASKRNKELADKIREAVRNMREAYAAMQAALAAGDAAAAKAAADKALAQAKVLEELGLTSQAQSNAAKIKADLAAGLAALAA
B15: design_607_777643b9-bd23-49d1-80ae-2b1434974efa_1186_dldesign_0_cycle1_af2pred (protein)
chain: KEAEIKAEAQALIDAVRAAAAAAVALAADPAAARALLTAAIGKVLEGSKEAASLALPEAVAIAREAGAAAEAAHAAAA
B16: design_606_b60ff77f-1541-4e5f-8260-46d5e5f6b85e_2244_dldesign_0_cycle1_af2pred (protein)
chain: ENKEKVKKAKETLKKARKEAEKAVKKGVLTPEQIARIQEKLHKASELIAEAEQEKGEEGKEKAEKALELAKEVLKEVKEAE
B17: design_607_777643b9-bd23-49d1-80ae-2b1434974efa_981_dldesign_0_cycle1_af2pred (protein)
chain: MAEEAKKKLEQAAKLMAIAYETLAAGERGLATPEELKEAAKKAEEAAKLAKEVGKVTPEKEYYEKAAKRAEKVAKRLKELAKKIEE
B18: design_607_777643b9-bd23-49d1-80ae-2b1434974efa_1238_dldesign_0_cycle1_af2pred (protein)
chain: SLKEALLEEAKEAIKAAKAGDASKVAAETLEMRSAAEALAKDDEEAKKFAEKTRKALELLRKDPEKGLKYAEEVAKEIIKAIE
B19: design_607_777643b9-bd23-49d1-80ae-2b1434974efa_1231_dldesign_0_cycle1_af2pred (protein)
chain: AEEEKKKKEEEKKRTAENKALAYEEAARHAMEQGEKGSPEQRPAAVERAREFAKRAIEADPKKGAELLKEVEAFAAKWEEEA
B20: design_606_b60ff77f-1541-4e5f-8260-46d5e5f6b85e_2122_dldesign_0_cycle1_af2pred (protein)
chain: GMEEEKERALEEIRRAREEIKKVAEELKEVDPELAKKAEKVLERAERGLEEGEKNPIAAIGMAEIVRDQLENGKKLLAEKKA
B21: design_606_b60ff77f-1541-4e5f-8260-46d5e5f6b85e_1708_dldesign_0_cycle1_af2pred (protein)
chain: NEAEKKLKKVAEDAEKALSEAIKASKDDPEKQKELKEKLEQVKKLYEEGLKGTPEDMAKAAAEMRQLRSEADYVLSNAK
B22: design_606_b60ff77f-1541-4e5f-8260-46d5e5f6b85e_2053_dldesign_0_cycle1_af2pred (protein)
chain: SSSLIEENKKEAKEEFNKFAIENGEKRIKEAKELLKKDPEKGKEALKKVLEEAKKLKEKNPEAGEKVEKAAEKALKEA
B23: design_607_777643b9-bd23-49d1-80ae-2b1434974efa_139_dldesign_0_cycle1_af2pred (protein)
chain: NEEQKKLAEEAIEEIKRLQEKAFDAVGAGDIEEAKKYLEEMEKVAKETAAKVPPEYAKKVLEALEKAKKAVESAIKAAEENEK
B24: design_607_777643b9-bd23-49d1-80ae-2b1434974efa_665_dldesign_0_cycle1_af2pred (protein)
chain: MKETEEEIKKIEEEAKELAEKGKEKSVEEFKKEMVKFIFSLADEGAHPEAISSAARIAKESYEKLKKKEEEEKK
B25: design_606_b60ff77f-1541-4e5f-8260-46d5e5f6b85e_2343_dldesign_0_cycle1_af2pred (protein)
chain: DAEEHAKEAEKAIKEAKAYIEEAIKTGDSEKAHEARQKLAEAEYEAKKVYELDPEKGAKLLKKVEEVKKLLKELQK
B26: design_606_b60ff77f-1541-4e5f-8260-46d5e5f6b85e_1772_dldesign_0_cycle1_af2pred (protein)
chain: SKKEEVKERVKEVLERAKKVAERGKKAGVDINEASEMMALAYEAKAAAEAGHIEEAEKLMKKAEEKLKKLEKRAKELEA
B27: design_606_b60ff77f-1541-4e5f-8260-46d5e5f6b85e_1622_dldesign_0_cycle1_af2pred (protein)
chain: NDKELSKKVHEGYELVAEYEQDPSFIKKNKEKAKEIAKKAEEAAKAAEEGAKKYPELAKALEKIAKKAKEVAKEAKKVAK
B28: design_606_b60ff77f-1541-4e5f-8260-46d5e5f6b85e_1627_dldesign_0_cycle1_af2pred (protein)
chain: EEEKKKKYEELLKKAREEMEKLGKEFKKAVEKGDSKAASEAFRKAVKVAREAGEEAKKLGPEGEELEKELSQLLLEIAD
B29: design_607_777643b9-bd23-49d1-80ae-2b1434974efa_529_dldesign_0_cycle1_af2pred (protein)
chain: NLGEKASKATKVLVDAAKEIAKKAGEEAKAKAAAALVTLFSLFEDPEKAAKEAKALVPEKAKPIVEKAAKEADKLLN
B30: design_606_b60ff77f-1541-4e5f-8260-46d5e5f6b85e_2269_dldesign_0_cycle1_af2pred (protein)
chain: ITEDEVVEINNKGSKEGPLWKEAADYAIKALSYKIIAELVLSSENAEEDHKKALAKAEEYEAKYKEKLEKAEKAKKEK
B31: design_607_777643b9-bd23-49d1-80ae-2b1434974efa_648_dldesign_0_cycle1_af2pred (protein)
chain: SEEERRRREEAYRELSEALREARELGKRLKEAGADPEVIKRLSELLAEISETLAELRAGLANEEEIERAKEAAREALELAREELERL
B32: design_606_b60ff77f-1541-4e5f-8260-46d5e5f6b85e_2085_dldesign_0_cycle1_af2pred (protein)
chain: ERKQEAAELAERLLEKGEKGDEFTGSAYVTRAAHAIGEALGDEEVEKEIEEANKKDVKEGIKLAREKLEELRAA
B33: design_607_777643b9-bd23-49d1-80ae-2b1434974efa_839_dldesign_0_cycle1_af2pred (protein)
chain: AAAAAKAQADAILADAKAKAAEALKKDPKTGAEEAAKIYRAAAAKLRALGAEVADDPEAVAYLSKVAAELYELAAEYASKAARL
B34: design_606_b60ff77f-1541-4e5f-8260-46d5e5f6b85e_1785_dldesign_0_cycle1_af2pred (protein)
chain: MTPEERRARGEEELARLAKKIEEARKKAEEDGKKGSQDLFSLAERLENLAESAPEIAEEARALGEEARKLAEKLYS
B35: design_607_777643b9-bd23-49d1-80ae-2b1434974efa_640_dldesign_0_cycle1_af2pred (protein)
chain: AETEKKIKELEKKAHDAYQKAAEYYHDKNLKEAGDLYRKAAKLYAEAAKALAKGEEAPKAEEYEAKAKAYEEEAQKLKA
B36: design_607_777643b9-bd23-49d1-80ae-2b1434974efa_321_dldesign_0_cycle1_af2pred (protein)
chain: SKIYEEKKKEIEEAAEKAKELAKKDPEKGRKYLKEKNKKFKEFVEKLKADPKTKADAEKILKEASKKSAEVYEVIAEEEQKKRRE
B37: design_606_b60ff77f-1541-4e5f-8260-46d5e5f6b85e_2038_dldesign_0_cycle1_af2pred (protein)
chain: EAKEKAKLLKEAAKLAKEAAKAAADKEKAKKLATEAADLAIKAGDYKTNGYMESAILNAEAGNAEAAKAAAEKAAKRAEEKAKKL
B38: design_607_777643b9-bd23-49d1-80ae-2b1434974efa_21_dldesign_0_cycle1_af2pred (protein)
chain: MEVEKLRKKAVEEAKKGGLGTPEEAREKRKKAEELLKEMKKAGATEEEVAKAATEAAEAYVEAKNEKYLKE

Molecular target: VTCN1, Q7Z7D3
Sequence (Q7Z7D3 whole entry): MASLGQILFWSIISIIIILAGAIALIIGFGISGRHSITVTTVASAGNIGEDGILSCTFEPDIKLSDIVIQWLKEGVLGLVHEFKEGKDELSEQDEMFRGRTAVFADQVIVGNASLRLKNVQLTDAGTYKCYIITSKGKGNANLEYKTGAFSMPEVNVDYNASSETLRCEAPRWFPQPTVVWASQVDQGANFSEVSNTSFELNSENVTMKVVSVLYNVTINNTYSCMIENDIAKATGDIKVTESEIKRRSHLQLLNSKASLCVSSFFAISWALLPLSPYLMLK

Binding in a display sort, inactive:
B1 not found
B2 not found
B3 not found
B4 not found
B5 not found
B6 not found
B7 not found
B8 not found
B9 not found
B10 not found
B11 not found
B12 not found
B13 not found
B14 not found
B15 not found
B16 not found
B17 not found
B18 not found
B19 not found
B20 not found
B21 not found
B22 not found
B23 not found
B24 not found
B25 not found
B26 not found
B27 not found
B28 not found
B29 not found
B30 not found
B31 not found
B32 not found
B33 not found
B34 not found
B35 not found
B36 not found
B37 not found
B38 not found
